Laboratory results from PubChem BioAssay.
The source made the active and inactive calls.

How the values were obtained:
[1] = system: Human papillomavirus type 1a protein E7 (residues 44-93); test: HPV1a E7 fragment binders on microarrays, primary screen, biochemical, small-molecule microarray, residues 44-93, 635 nm fluorescence (AID 1108); conditions: small-molecule microarray binding, fluorescence 635 nm; higher = more signal;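 note: E7 fragment applied at 1 µg/mL in TBST for 1 h at 4 C; score combines spot fluorescence with its signal to noise ratio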
[2] = modulators of HCV replicon luciferase signal, primary screen, HCV replication inhibitor project, Huh7 cells, luciferase reporter (AID 1109); conditions: 48 h, higher = more signal;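 note: huh7 hepatoma cells harbouring a luciferase neomycin HCV replicon reporter; luciferase luminescence as measure of HCV replicon replication; test concentration not given here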
[3] = biological target: Left-right determination factor 2 (Homo sapiens) (UniProt O00292); test: LEFTY2 binders on small-molecule microarrays, primary screen, biochemical, small-molecule microarray, 635 nm fluorescence scan (AID 1110); conditions: LEFTY2 binding, higher = more signal
Left-right determination factor 2 (Homo sapiens), sequence (O00292 whole entry, looked up): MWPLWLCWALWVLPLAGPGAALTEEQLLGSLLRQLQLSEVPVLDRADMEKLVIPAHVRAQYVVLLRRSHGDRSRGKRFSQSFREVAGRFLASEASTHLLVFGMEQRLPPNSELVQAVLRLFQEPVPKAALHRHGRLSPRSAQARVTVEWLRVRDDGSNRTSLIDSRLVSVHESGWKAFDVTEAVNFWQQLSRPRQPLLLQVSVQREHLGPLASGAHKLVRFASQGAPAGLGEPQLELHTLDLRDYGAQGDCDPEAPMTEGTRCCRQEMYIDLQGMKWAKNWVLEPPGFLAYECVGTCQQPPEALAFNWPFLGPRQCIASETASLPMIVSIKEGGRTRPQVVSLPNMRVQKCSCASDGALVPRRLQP

[4] = biological target: Calmodulin-1 (Homo sapiens) (UniProt P0DP23); test: CALM1 binders on microarrays, EGTA buffer, profiling panel, biochemical, small-molecule microarray, Cy5-labelled CALM1 (AID 1111); conditions: Cy5-CALM1 binding fluorescence, higher = more signal;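 note: labelled calmodulin applied in Tris saline Tween buffer holding calcium plus EGTA and DTT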
[5] = biological target: Calmodulin-1 (Homo sapiens) (UniProt P0DP23); test: calcium-bound CALM1 binders on microarrays, profiling panel, artefact control for SMM control-protein annotation, biochemical, small-molecule microarray, Cy5-labelled CALM1, plus calcium (AID 1112); conditions: Cy5-CALM1 binding fluorescence, higher = more signal;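 note: score merges spot fluorescence with signal to noise from triplicate slides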
[6] = small-molecule microarray binders of probe aWnt5a, primary screen, biochemical, biotinylated probe, 635/667 nm fluorescence (AID 1113); conditions: higher = more signal;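 note: score merges 667 nm fluorescence intensity with signal-to-noise per printed feature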
[7] = small-molecule microarray binders of probe aShh, primary screen, biochemical, biotinylated probe, 635/667 nm fluorescence (AID 1114); conditions: higher = more signal;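 note: probe is biotin-labelled aShh protein from a stem cell growth factor screen; measures binding of labelled protein to compounds printed on the slide; score merges feature fluorescence at 667 nm with signal-to-noise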
[8] = small-molecule microarray binders of probe aNog, primary screen, biochemical, biotinylated probe, 635/667 nm fluorescence (AID 1115); conditions: higher = more signal;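 note: probe is biotinylated aNog protein used at 0.15 µg/mL for 1 h at 4 C; z-score combines 667 nm fluorescence of each spot with its signal to noise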
[9] = biological target: Torsin-1A-interacting protein 1 (Homo sapiens) (UniProt Q5JTV8); test: LAP1 binders from COS7 cell lysate, primary screen, small-molecule microarray, 635/667 nm fluorescence (AID 1116); conditions: COS7-hLAP1 lysate binding, 635 nm fluorescence, higher = more signal
Torsin-1A-interacting protein 1 (Homo sapiens), sequence (Q5JTV8 whole entry, looked up): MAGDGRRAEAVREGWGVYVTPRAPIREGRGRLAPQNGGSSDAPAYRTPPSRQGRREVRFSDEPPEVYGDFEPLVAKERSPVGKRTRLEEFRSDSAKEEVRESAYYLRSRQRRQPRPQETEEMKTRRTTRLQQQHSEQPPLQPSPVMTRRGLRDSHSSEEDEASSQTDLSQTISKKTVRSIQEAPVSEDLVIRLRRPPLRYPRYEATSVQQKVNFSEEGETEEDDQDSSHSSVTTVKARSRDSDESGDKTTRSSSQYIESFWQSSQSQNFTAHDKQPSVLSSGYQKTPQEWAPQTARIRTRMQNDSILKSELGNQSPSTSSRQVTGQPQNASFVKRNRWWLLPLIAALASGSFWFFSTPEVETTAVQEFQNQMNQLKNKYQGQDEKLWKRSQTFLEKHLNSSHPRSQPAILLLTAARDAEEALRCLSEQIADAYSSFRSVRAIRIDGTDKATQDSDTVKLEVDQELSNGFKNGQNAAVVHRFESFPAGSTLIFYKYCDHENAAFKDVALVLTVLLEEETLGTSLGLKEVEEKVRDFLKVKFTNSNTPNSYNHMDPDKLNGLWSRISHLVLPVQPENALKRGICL

[10] = biological target: Alpha-bungarotoxin (Bungarus multicinctus) (UniProt P60615); test: alpha-bungarotoxin binders on microarray, profiling panel, artefact control for SMM control protein annotation, biochemical, small-molecule microarray, Alexa647 label, 635/667 nm fluorescence (AID 1117); conditions: alpha-BTX-A647 binding fluorescence, higher = more signal
Alpha-bungarotoxin (Bungarus multicinctus), sequence (P60615 whole entry, looked up): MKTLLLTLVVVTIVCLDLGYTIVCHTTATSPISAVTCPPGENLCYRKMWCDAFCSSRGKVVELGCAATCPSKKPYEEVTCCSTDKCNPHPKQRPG

Albumin (Bos taurus) = Albumin (Bos taurus) (UniProt P02769); test: bovine serum albumin binders on microarray, profiling panel, artefact control for SMM control protein annotation, biochemical, small-molecule microarray, Alexa647 label, 635/667 nm fluorescence (AID 1118); conditions: BSA-A647 binding, fluorescence 635 nm, higher = more signal;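 note: score merges 667 nm emission intensity and signal-to-noise per printed compound spot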
Albumin (Bos taurus), sequence (P02769 whole entry, looked up): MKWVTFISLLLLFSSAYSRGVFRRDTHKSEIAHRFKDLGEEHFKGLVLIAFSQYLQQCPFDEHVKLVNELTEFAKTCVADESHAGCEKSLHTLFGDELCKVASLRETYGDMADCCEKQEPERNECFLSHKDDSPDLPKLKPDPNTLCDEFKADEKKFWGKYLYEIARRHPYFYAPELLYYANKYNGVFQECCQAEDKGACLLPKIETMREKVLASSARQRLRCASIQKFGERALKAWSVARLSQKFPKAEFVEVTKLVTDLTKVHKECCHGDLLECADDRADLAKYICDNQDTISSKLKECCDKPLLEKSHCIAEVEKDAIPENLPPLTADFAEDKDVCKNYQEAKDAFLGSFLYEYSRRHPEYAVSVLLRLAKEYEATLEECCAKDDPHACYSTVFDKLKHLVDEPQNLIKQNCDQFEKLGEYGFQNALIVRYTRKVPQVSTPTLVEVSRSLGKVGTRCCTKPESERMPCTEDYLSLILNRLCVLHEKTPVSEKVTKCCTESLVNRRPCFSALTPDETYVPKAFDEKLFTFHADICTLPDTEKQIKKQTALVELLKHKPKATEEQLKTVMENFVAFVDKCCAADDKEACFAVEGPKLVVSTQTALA

[11] = small-molecule microarray binders of probe aXIP, primary screen, biochemical, NeuroSMM set, 635/667 nm fluorescence (AID 1119); conditions: higher = more signal, called active from +8 up or from −8 down;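 note: probe is the protein aXip251-270 applied at 1 µg/mL to compound-printed slides; binding of probe to printed compounds measured as 667 nm fluorescence plus signal to noise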
[12] = small-molecule binders of probe aNOTCH3, primary screen, biochemical, small-molecule microarray, 635/667 nm fluorescence (AID 1120); conditions: higher = more signal;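 note: probe is a biotin-tagged antibody raised against NOTCH3 rather than NOTCH3 protein; score merges spot fluorescence near 667 nm with spot signal to noise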
[13] = small-molecule binders of probe aNOTCH2, primary screen, biochemical, small-molecule microarray, 635/667 nm fluorescence (AID 1121); conditions: higher = more signal;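 note: score merges feature fluorescence read at 667 nm with its signal to noise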
[14] = biological target: Carbonic anhydrase 2 (Homo sapiens) (UniProt P00918); test: CAII small-molecule binders, profiling panel, biochemical, small-molecule microarray, Alexa647-labelled CAII (AID 1122); conditions: CAII-A647 binding fluorescence, higher = more signal
[15] = COS7 lysate on small-molecule microarray, probe aHis, 635 nm (AID 1123); conditions: COS7 cell lysate, fluorescence, higher = more signal;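 note: z-score combines 667nm fluorescence intensity with signal-to-noise per printed compound spot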
[16] = compound binding in COS7 lysate, probe aLAP1, primary screen, cell lysate, small-molecule microarray (AID 1124); conditions: probe aLAP1, fluorescence, higher = more signal;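 note: lysate comes from COS7 cells expressing LAP1 and is applied at 0.3 µg/mL; score merges spot fluorescence near 667 nm with signal-to-noise over triplicate slides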
Sam68 (KHDRBS1) = test: Sam68 small-molecule binders, primary screen, biochemical, small-molecule microarray, 635 nm fluorescence (AID 1125); conditions: small-molecule microarray binding, higher = more signal;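 note: score merges 667 nm channel intensity with signal to noise over triplicate slides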
[17] = system: Chordin-like protein 2 (CHRDL2); test: CHRDL2 small-molecule binders, primary screen, biochemical, small-molecule microarray, 635 nm fluorescence (AID 1126); conditions: small-molecule microarray binding, fluorescence 635 nm; higher = more signal;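 note: printed compound slides probed with Chrdl2 protein at 4 µg/mL for 1 h at 4 C; score merges 667 nm emission intensity with signal to noise over three replicate slides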
[18] = biological target: Concanavalin-A (Canavalia ensiformis) (UniProt P02866); test: ConA small-molecule binders, primary screen, artefact control for SMM control protein annotation, biochemical, small-molecule microarray, Alexa647 label, 635 nm (AID 1127); conditions: ConA-A647 binding fluorescence, higher = more signal;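 note: z combines 667 nm emission intensity with signal-to-noise across three replicate slides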
Concanavalin-A (Canavalia ensiformis), sequence (P02866 whole entry, looked up): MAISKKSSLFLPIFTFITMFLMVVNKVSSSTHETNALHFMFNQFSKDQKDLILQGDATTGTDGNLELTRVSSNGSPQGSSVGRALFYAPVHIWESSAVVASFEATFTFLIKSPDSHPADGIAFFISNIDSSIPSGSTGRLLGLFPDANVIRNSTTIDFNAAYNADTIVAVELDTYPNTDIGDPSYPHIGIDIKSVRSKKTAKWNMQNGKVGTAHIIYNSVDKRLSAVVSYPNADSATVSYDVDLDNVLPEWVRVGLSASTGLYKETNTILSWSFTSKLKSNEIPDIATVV

| SMILES | composite z-score [1] | z-score [2] | composite z-score [3] | composite z-score [4] | composite z-score [5] | composite z-score [6] | composite z-score [7] | composite z-score [8] | composite z-score [9] | composite z-score [10] | composite z-score (Albumin (Bos taurus)) | composite Z-score [11] | composite z-score [12] | composite z-score [13] | composite z-score [14] | composite z-score [15] | composite z-score [16] | composite z-score (Sam68 (KHDRBS1)) | composite z-score [17] | composite z-score [18] |
| --- | --- | --- | --- | --- | --- | --- | --- | --- | --- | --- | --- | --- | --- | --- | --- | --- | --- | --- | --- | --- |
| O=c1cccc(-c2ccc(F)cc2)o1 | -0.399 | -0.228 | 0.55 | -0.236 | -0.33 | -0.1 | 0.216 | 0.0416 | -0.184 | 0.241 | 0.445 | -0.261 (inactive) | 0.176 | -0.0527 | -0.114 | -0.218 | 0.403 | 0.501 | 0.556 | 0.354 |
| CN1C=C(C(=O)OCCS(C)(=O)=O)C(C(=O)OCCS(C)(=O)=O)=CC(c2ccc(CO)cc2)=CC1c1cccs1 (stereo not given) | 0.229 | 0.19 | 0.0843 | -0.165 | -0.388 | -0.0405 | 0.0062 | 0.304 | 1.46 | 0.821 | 0.232 | 0.142 (inactive) | 0.0026 | -0.0936 | 0.812 | 0.848 | 0.279 | 0.645 | 0.318 | 0.64 |
| CC(C)=CCCC(C)=CC(O)C1C=CC2C(=O)N(c3ccccc3)C(=O)C2N1Nc1ccccc1F (stereo not given) | 0.961 | -1.43 | -0.0742 | 1.67 | -0.132 | -0.171 | -0.414 | -0.196 | 2.19 | 0.529 | 0.846 | 0.0502 (inactive) | 0.0258 | -0.186 | 0.662 | 1.3 | 0.561 | 1.13 | -0.308 | 1.14 |
| COc1ccc([Si](C)(C)[C@@H]2[C@@H](CC(=O)N3Cc4ccccc4C[C@H]3CO)O[C@]3(C(=O)N(Cc4ccc(N5CCC5=O)cc4)c4ccccc43)[C@H]2C)cc1 | 1.02 | -3.58 | 0.759 | 1.04 | -0.0245 | -0.124 | -0.16 | -0.388 | 1.24 | 0.963 | 0.502 | -0.0662 (inactive) | -0.0362 | -0.234 | 0.337 | 1.14 | 0.421 | 1.24 | 1.19 | 1.08 |
| CO[C@H]1O[C@H](CO)[C@@H](OC(=O)Nc2cccc(F)c2)[C@H](OC(=O)Nc2ccccc2-c2ccccc2)[C@H]1OC(=O)Nc1ccccc1-c1ccccc1 | 1.48 | -3.82 | 0.494 | 0.88 | -0.305 | 0.0692 | -0.0977 | 0.895 | 1.09 | 0.816 | -0.8 | 0.55 (inactive) | 0.206 | -0.0226 | 0.577 | 2.33 | 0.57 | 1.3 | 0.484 | 0.924 |
| CN(C)C(=O)[C@@]1(CCC(=O)OC(C)(C)C)N=C(c2ccc(OCCCO)cc2)O[C@H]1c1ccccc1CN=[N+]=[N-] | 1.5 | -1.61 | -0.9 | 1.18 | 0.0572 | 0.0044 | 0.579 | 1.32 | 2.74 | 0.548 | 1 | -0.181 (inactive) | -0.0111 | -0.0206 | 0.825 | 3.22 | 0.626 | 1.29 | -0.409 | 0.613 |
| CCCCC=C[C@@H](NC(=O)c1ccccc1)c1ccccc1 | 1.38 | 1.02 | -0.174 | 1.87 | 1.28 | -0.0229 | -0.253 | -0.578 | 0.206 | 0.448 | 0.943 | -0.176 (inactive) | 0.354 | -0.0785 | 0.561 | 2.62 | 0.172 | 1.26 | -0.621 | 1.08 |
| COCCOC(=O)N1C(=O)[C@@]2(c3cc(C#CC4=CCCCC4)ccc31)[C@H](c1ccc(O)cc1)N1[C@H](c3ccccc3)[C@H](c3ccccc3)OC(=O)[C@H]1[C@@H]2C(=O)NC[C@H](O)c1ccccc1 | 1.39 | -1.66 | 0.623 | 0.713 | 0.135 | 0.0324 | 0.296 | -0.614 | 1.39 | 0.791 | 0.613 | 0.225 (inactive) | 0.158 | -0.148 | 0.27 | 1.68 | 1.02 | 1.3 | 0.642 | 0.935 |
| CCOC(=O)C[C@H]1[C@H](OC(=O)c2ccccc2-c2ccccc2)[C@@H](NC(=O)c2ccccc2)c2cc(OCCCO)ccc2N1C(=O)c1ccccc1 | 0.374 | -0.843 | 0.345 | 0.114 | 0.148 | -0.0425 | -0.0146 | -0.0926 | -0.244 | 0.0475 | 0.505 | -0.383 (inactive) | -0.0647 | -0.019 | 0.666 | 0.677 | 0.513 | 0.42 | 0.116 | 0.178 |
| COC(=O)[C@@]1(Cc2ccc(F)cc2)[C@H]2c3cc(C(=O)N4CCCC4)n(C)c3C[C@H]2CN1C(=O)c1ccccc1 | -0.919 | -1.4 | -0.917 | 2.5 | 1.11 | 0.122 | 0.0044 | 1.39 | 2.84 | 0.121 | 0.942 | 0.929 (inactive) | 0.49 | 0.295 | 0.76 | 3.32 | 1.01 | 1.31 | -1.04 | 0.683 |
| C=C(COC)/C(=C/C[C@@H](OC(=O)c1ccncc1)c1ccccc1OCCO)c1cc(C(=O)OC)ccc1OC | -0.553 | -2.5 | -0.934 | -0.188 | -0.66 | -0.107 | -0.0849 | 0.0471 | 0.332 | -0.626 | 0.247 | -0.476 (inactive) | -0.171 | -0.132 | 0.803 | 0.107 | 0.748 | -0.227 | -1.12 | -0.71 |
